Assay results reported in ChEMBL document CHEMBL4513216, “Probing the Open Global Health Chemical Diversity Library for Multistage-Active Starting Points for Next-Generation Antimalarials” (ACS Infect Dis, 2020).
Among all 68,000 compounds or so, about 2,700 (4%) showed an effect of 50% or more. For the sample, strong results were picked, then their nearest neighbours and some compounds at random.

System: Plasmodium berghei
Test: Screen against P. berghei liver stage (PbLuc), transformed with Luciferase, at 2uM
Assay type: functional, HepG2
Settings: tested at 2 uM

Row | SMILES | INHIBITION
1 | COc1ccc(C2=CCN(C(=O)C3CCN(C)C(=O)C3)CC2)cc1 (stereo not drawn) | 17.39%
2 | CCN(C(=O)NCc1ccccc1OC(F)F)C(C)c1cccnc1 (stereo not drawn) | 38.67%
3 | CCN1CCC(CC(=O)NCC(O)c2cccc(OC)c2)CC1 (stereo not drawn) | 50.32%
4 | COCCN(CCOC)c1ncccc1Cl | 67.7%
5 | CCOc1ccccc1OC1CCN(C(=O)c2cnsn2)CC1 | 14.06%
6 | Nc1nccc(C2CCCCN2Cc2cccc(F)c2)n1 (stereo not drawn) | 25.72%
7 | N#Cc1cccc(N2CCCC3(CCC(=O)N(C4CCCC4)C3)C2)n1 (stereo not drawn) | -11.07%
8 | Cc1cnc(CN(C)C(=O)C23CNCC2CNC3)[nH]1 (stereo not drawn) | -16.03%
9 | COCC1(C(=O)N[C@H]2CN(c3noc(C)n3)C[C@@H]2C2CC2)CCC1 | 21.28%
10 | O=C(Cc1ccsc1)N1CCC(Cn2cc(CCO)nn2)CC1 | 12.57%
11 | CCn1cc(C(=O)N2CCCC(c3noc(C)n3)C2)cn1 (stereo not drawn) | 31.46%
12 | CCOCC1CN(c2ccc(C)nn2)Cc2nn(CC)cc21 (stereo not drawn) | -3.19%
13 | O=C(c1ccnc(-n2ccnc2)c1)N1CCCC(n2cccn2)C1 (stereo not drawn) | -58.05%
14 | COc1ccccc1CN1CC[C@H]2C[C@@H](C(=O)N3CCCC3)O[C@H]2C1 | 52.4%
15 | CC(C)NC(=O)N1CCOC2(CCCN(c3cccc(C#N)c3)C2)C1 (stereo not drawn) | 24.82%
16 | COC(=O)[C@@H]1Cc2ncn(C)c2CN1S(=O)(=O)Cc1ccccc1 | 26.55%
17 | Cc1ccc(CN2C[C@H](N3CCOCC3)[C@@H]3OCCC[C@@H]32)o1 | 63.23%
18 | FC(F)(F)c1ccc2nc([C@H]3CCN(C4CCCCC4)C3)[nH]c2c1 | -5.77%
19 | O=c1c(S(=O)(=O)N2CCCCC2)cccn1Cc1ccccc1Cl | -10.16%
20 | O=C(c1cscn1)N1CCCC2(CCN2Cc2cccc(F)c2)C1 (stereo not drawn) | 37.33%
21 | Cc1cccc2nc(CNC(=O)N3CCC(OCC4CC4)CC3)cn12 | 38.2%
22 | COC1CCN(C(=O)CCn2cccn2)CC1 | 26.61%
23 | CCC(=O)N1CCCC(Cn2cc(-c3ccc(F)cc3)nn2)C1 (stereo not drawn) | -27.82%
24 | CCN1CC(COc2ccccc2)Oc2ncccc2S1(=O)=O (stereo not drawn) | 55.73%
25 | COCCN(C)CC(=O)N1C[C@@H](NC(C)=O)[C@H](c2ccc(OC)cc2)C1 | 53.13%

Row | SMILES | INHIBITION
26 | Cc1nn(C)c(C)c1C1CCCN1c1ncnc2[nH]ccc12 (stereo not drawn) | -41.8%
27 | CN(C)C(=O)CNC(=O)c1cc2ccccc2nc1N1CCCC1 | 8.74%
28 | CNS(=O)(=O)CCN1CC(c2ccccc2)(c2ccccc2)CCC1=O | 40.51%
29 | CN1CCNC(=O)C12CCN(Cc1ccco1)CC2 | 27.42%
30 | NCC1CCCCN1Cc1cc(O)c2cccc(F)c2n1 (stereo not drawn) | -20.95%
31 | Cc1ccc(NC(=O)C2CSCN2C(=O)c2cnccn2)cc1C (stereo not drawn) | 54.2%
32 | CCCc1cc(CN(C)C2CC(C)(C)NC(C)(C)C2)n[nH]1 | 62.51%
33 | CN1CCCCc2c1nc1c(c2N)CCCC1 | 14.11%
34 | O=C1COC2(CCN(Cc3cccs3)CC2)CN1c1ccccc1 | -10.6%
35 | CNC(=O)c1sccc1N(C)S(=O)(=O)c1ccc(Cl)cc1 | 1.37%
36 | NC(=O)C1CN(C(=O)Nc2cc(Cl)cc(Cl)c2)CCO1 (stereo not drawn) | 80.56%
37 | OC(CNCc1nnc2ccccn12)c1ccc2c(c1)OCO2 (stereo not drawn) | 31.54%
38 | Cn1cc(N2CCC3(CCN(C(=O)[C@H]4CCCO4)C3)C2=O)cn1 (stereo partly drawn) | -28.81%
39 | CC(C)n1nc(Cn2cccn2)c2c1CN(CC1CCOC1)C2 (stereo not drawn) | 20.2%
40 | CC(C)CNC(=O)C1=NOC2(CCN(Cc3ccc(C(C)C)cc3)C2)C1 (stereo not drawn) | 32.09%
41 | c1cnc(N2CCC3(CN(CC4CCOC4)C3)C2)nc1 (stereo not drawn) | 24.54%
42 | CS(=O)(=O)c1cncnc1C1CCCN(C(=O)Nc2ccc(F)cc2)C1 (stereo not drawn) | -0.7%
43 | CCS(=O)(=O)N1CCC(c2cc3n(n2)[C@@H](C(F)(F)F)C[C@@H](C)N3)CC1 | -22.38%
44 | CC(C)C(CCO)NC(=O)Nc1ccc(-c2csnn2)cc1 (stereo not drawn) | 12.78%
45 | CN(C)C(CNCc1nc(-c2ccsc2)no1)c1cccs1 (stereo not drawn) | 58.14%
46 | CC(C)C[C@H](N)c1nnc(SCC(N)=O)o1 | 31.02%
47 | NC(=O)COc1ccc(CNCc2cc(F)cc(F)c2)cc1 | 19.7%
48 | CCCc1[nH]n(C)c(=N)c1-c1ccc2c(c1)OCO2 | 5.92%
49 | COc1cccc(-c2noc(C3CCN(Cc4ccccc4C)C3)n2)c1 (stereo not drawn) | 3.97%
50 | O=c1c(-c2ccnc(NC3CCCCC3)n2)cnc2sc(Cl)cn12 | 10.83%

Row | SMILES | INHIBITION
51 | CCc1nc(CN2CCN(C(=O)c3csnn3)CC2)cs1 | 32.64%
52 | O=C(CCc1cccs1)Nc1ccnn1C1CCS(=O)(=O)C1 (stereo not drawn) | -28.15%
53 | Cc1cc(C)n(CC(C)CNC(=O)NCc2c(C)cc(C)[nH]c2=O)n1 (stereo not drawn) | 10.14%
54 | CCOc1ncccc1NC(=O)N1CCN(c2cccc(C)c2C)CC1 | 30.91%
55 | CCS(=O)(=O)N1CCC(c2nnc(C3CC3)o2)CC1 | 54.82%
56 | Cc1noc(CCNS(=O)(=O)N2CCCC2c2ccco2)n1 (stereo not drawn) | 51.76%
57 | C[C@@H]1CN(C(=O)CCc2cnn(C)c2)C[C@@]1(O)C1CCC1 | 11.33%
58 | CCc1ccc(S(=O)(=O)Nc2ccn(CC(=O)OC)n2)cc1 | 11.9%
59 | c1cncc(O[C@H]2CC[C@H]3[C@H]2OCCN3C2CCCC2)c1 | -74.01%
60 | O=C1NC2(CCN(Cc3nccs3)CC2)CC1c1ccncc1 (stereo not drawn) | 53.54%
61 | Cc1ncc(CN2CCOC(c3ccc(-c4ccccc4F)cn3)C2)s1 (stereo not drawn) | 48.08%
62 | Cc1cc(N2CCC(N(C)C(=O)c3sccc3C)CC2)nc(C)n1 | -82.24%
63 | Cc1cnc(N2CCC3(CCN(CC4CCCC4)C3=O)CC2)nc1 | 45.28%
64 | Cc1ccc(CCNC(=O)NCc2cccc(OC(F)F)c2)cn1 | -16.71%
65 | CC(Oc1cc(Cl)cc(Cl)c1)C(=O)NCCS(N)(=O)=O (stereo not drawn) | -10.59%
66 | CCN(Cc1nc2c(cnn2C)c(=O)[nH]1)c1ccccc1C | -16.3%
67 | Cc1ccoc1C(=O)N1CC[C@H]2C[C@H](c3nnc(C4CC4)o3)O[C@@H]2C1 | -11.79%
68 | NC(=O)NC(=O)CCSc1ccccc1Cl | 12.14%
69 | CC(=O)N1CCN(Cc2ccncc2)CC2(CC(=O)N(C)C2)C1 (stereo not drawn) | 3.49%
70 | C[C@H]1CN(C(=O)c2cscn2)C[C@@]12CCN(c1ccsc1)C2=O | 55.8%
71 | CC[C@@H]1N(Cc2ccccn2)CCC[C@]12CCC(=O)N2CCOC | 51.05%
72 | CCn1c(CN(C)C)nnc1C1CCN(Cc2ccncc2)CC1 | 11.74%
73 | Cc1cc(C)cc(NC(=O)c2cnc(N3CCN(C)CC3)nc2C)c1 | 19.84%
